In the supplement of paper PMC6555819:

What follows are sequences tested on RARb:RXRa (NR concentration 270 nM, RXRa partner concentration 90 nM) (assay: PBM binding z-score (relative to random genomic background probes); higher = stronger binding; sequences stand for … in GC…GCGATTGACAGCGTAGAATGAAGG).
How it was run: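 Binding buffer was PBS pH 7.4 with 2% milk, 0.02% Triton X-100, 1 mM DTT, 0.2 mg/mL BSA and 0.4 mg/ml salmon testes DNA. In it, ligand-free nuclear receptor dimers were incubated 1 h on custom Agilent 4×180K protein-binding microarrays carrying double-stranded probes. Antibodies against each partner (one per run) detected binding, and z-scores were calculated against random background probes after regression normalization of scanned fluorescence.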
Sequence CCTACTGGGTCATCAGGTCATTGATATCAACGTT has a PBM binding z-score of 3.9.
TAGACTAGGTCATGGGCCAGTATACCACGCGAAC was tested, and the PBM binding z-score was 3.49.
Sequence TCTTGTAAATCAAGCAGGTTAAGAAAGCCTGAGT has a PBM binding z-score of 0.495.
For TCATATAGCTAATACAGGTGAAAGTCGGCATCTA, the PBM binding z-score was 0.139.
GTAGACAGGTGAAACGCAGGTAACTCAGGGTGGC showed a PBM binding z-score of 0.688.
Work on CAGCCTAGGTCAGGGCCAGTATCGGAGGAACGTT yielded a PBM binding z-score of 3.54.
With ATCTCTAGGTAAGACTCTGTTCAGTGAAGAACGC the PBM binding z-score was 0.151.
TCGAGTAGGTTAGGTGCATTCAGAATGGCGTCGA showed a PBM binding z-score of 0.175.
Work on TCATCTAGGTAAATGCTAGGTGAAAGTCCGATCT yielded a PBM binding z-score of 0.219.
CCGAGTAGGTTATGCGGCATTCAGGCAACGGTGA was tested, and the PBM binding z-score was 0.464.
Work on TCTTGTAGATCAACAGGATGTTAAGAAAGATCGA yielded a PBM binding z-score of -0.191.
With TCGAGTAGGTCAGTCGGGGCATTCAGCCAACATA the PBM binding z-score was 3.03.
CCTACTGGGCCAAAAAGGTTATTGATGCCGATAA showed a PBM binding z-score of 1.15.
In the case of CGTCCAAGGTCACAGGTCAGTGAAGAGATGACGG, the PBM binding z-score is reported as 5.63.
With TCATATAGGTAGAAGGTGAAAGTCGGTGTGGTAA the PBM binding z-score was 1.08.
For ATCGAAAGGTCGAGGTAAGTATAGAGAAAGGGAA, the PBM binding z-score was 4.06.
Work on CGTCCAAGGTCAGCAGGTCAGTGAGAGCGACGTG yielded a PBM binding z-score of 5.39.
TCATATAGGGAAAAGGTGAAAGTCGGTGTGGTAA gave a PBM binding z-score of 1.9.
ACTATTAGTTGACTTAGGGCAACCAATACGACGC showed a PBM binding z-score of 0.985.
With ACTAGCAGGCCAAGCGTCACTCAAGATTAGTCCG the PBM binding z-score was 0.43.
AATACAGGGTCATCGTAGGCCTGAGTACGCACAG gave a PBM binding z-score of 4.43.
With ACTATTAGTTGACTTATGGCAACCGATACGACGC the PBM binding z-score was 0.351.
TTACCAAGGTGAGCTGAGGTCGTTGGTCCAACTC was tested, and the PBM binding z-score was 1.72.
Work on CCTACTGGGCCATTCAGAGTTCATTGATCATATG yielded a PBM binding z-score of 1.82.
TCTTGTAGATCAACAGGAGGTTAAGAAAGATCGA gave a PBM binding z-score of 0.617.
Work on AGAATGAGGTTATACGTAGAGCAGGGAAGAAAGT yielded a PBM binding z-score of 1.51.
Work on ACTAGTTGGTCAGCTGAGTTCACACACAATTCGG yielded a PBM binding z-score of 2.
CAGCCTAGGTCAGGCCCAGTATAGGAGGAACGTT gave a PBM binding z-score of 3.2.
With CGTCCAAGGTCATAGGAGGTCAGTGCAGACAGAT the PBM binding z-score was 5.33.
In the case of GTACCAAGGTCAATAGGTCGTTGATGAGTAGGCG, the PBM binding z-score is reported as 5.2.
Work on ATCTCTAGTTAAGACTCAGTTCAGTGAAGAACGC yielded a PBM binding z-score of 0.235.
With CCTAGCAGGCCAATCTGGGTAACTCAAGGCTTGA the PBM binding z-score was -0.071.
GCTAGTTGGTCAGTAAAAGGCCACACACCGGTCG was tested, and the PBM binding z-score was 1.42.
Work on CCTAGTTGGTCAGGAGGTCACACACCGGATATGA yielded a PBM binding z-score of 3.82.
Sequence CCTCGGAGGACAACTGGAGGTCAGAGCTGCCAGA has a PBM binding z-score of 3.07.
ATATGTAGGTTAGCTGGGATCATTCAGACTAGGC showed a PBM binding z-score of 0.723.
AGTCAAAGTGCAGGACGAGGTAACGTAAAGCACG gave a PBM binding z-score of 1.15.
GCAGACAGGTGAAACGCAGGTAGCTCAGGGTGGC was tested, and the PBM binding z-score was 0.536.
AGCGAAAGGTCGACGAGGTGAGTATACACCGTTT showed a PBM binding z-score of 3.84.
Work on TACCCTAGGTCAGATCGGGCCAGTATACGCTATA yielded a PBM binding z-score of 3.19.
